Measured values reported in ChEMBL document CHEMBL2218924, “A broad activity screen in support of a chemogenomic map for kinase signalling research and drug discovery” (Biochem J, 2013).

What was measured:
[1] = biological target: T1, Ephrin type-A receptor 3 (Homo sapiens) (UniProt P29320); settings: at 10 µM
T1 sequence (whole entry): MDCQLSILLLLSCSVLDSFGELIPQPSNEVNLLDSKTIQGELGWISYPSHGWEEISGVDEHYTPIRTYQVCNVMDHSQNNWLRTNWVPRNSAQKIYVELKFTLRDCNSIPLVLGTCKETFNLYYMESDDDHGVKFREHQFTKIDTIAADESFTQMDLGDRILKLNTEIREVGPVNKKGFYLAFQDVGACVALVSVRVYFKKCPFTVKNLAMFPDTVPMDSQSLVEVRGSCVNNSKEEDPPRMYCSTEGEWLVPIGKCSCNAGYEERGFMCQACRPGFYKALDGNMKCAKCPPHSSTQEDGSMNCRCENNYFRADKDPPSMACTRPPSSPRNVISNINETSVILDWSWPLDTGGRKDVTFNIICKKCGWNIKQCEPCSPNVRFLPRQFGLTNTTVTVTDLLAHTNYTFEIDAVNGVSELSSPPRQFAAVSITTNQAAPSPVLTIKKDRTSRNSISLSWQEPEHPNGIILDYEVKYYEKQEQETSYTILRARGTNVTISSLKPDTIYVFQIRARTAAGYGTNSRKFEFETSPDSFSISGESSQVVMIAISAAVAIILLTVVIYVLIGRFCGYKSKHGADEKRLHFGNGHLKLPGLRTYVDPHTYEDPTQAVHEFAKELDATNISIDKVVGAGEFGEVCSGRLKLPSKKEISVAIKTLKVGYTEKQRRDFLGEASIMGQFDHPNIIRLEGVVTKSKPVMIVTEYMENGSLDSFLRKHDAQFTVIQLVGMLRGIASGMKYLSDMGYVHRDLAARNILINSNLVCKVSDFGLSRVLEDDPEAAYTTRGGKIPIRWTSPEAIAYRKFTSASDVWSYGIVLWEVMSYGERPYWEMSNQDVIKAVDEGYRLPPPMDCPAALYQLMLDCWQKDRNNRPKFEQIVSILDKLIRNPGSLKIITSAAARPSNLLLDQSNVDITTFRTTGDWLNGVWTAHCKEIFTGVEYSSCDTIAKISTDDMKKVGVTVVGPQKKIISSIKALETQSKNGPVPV

[2] = biological target: Ephrin type-A receptor 4 (Homo sapiens) (UniProt P54764); settings: at 1 µM
Ephrin type-A receptor 4 (Homo sapiens), sequence (P54764 whole entry): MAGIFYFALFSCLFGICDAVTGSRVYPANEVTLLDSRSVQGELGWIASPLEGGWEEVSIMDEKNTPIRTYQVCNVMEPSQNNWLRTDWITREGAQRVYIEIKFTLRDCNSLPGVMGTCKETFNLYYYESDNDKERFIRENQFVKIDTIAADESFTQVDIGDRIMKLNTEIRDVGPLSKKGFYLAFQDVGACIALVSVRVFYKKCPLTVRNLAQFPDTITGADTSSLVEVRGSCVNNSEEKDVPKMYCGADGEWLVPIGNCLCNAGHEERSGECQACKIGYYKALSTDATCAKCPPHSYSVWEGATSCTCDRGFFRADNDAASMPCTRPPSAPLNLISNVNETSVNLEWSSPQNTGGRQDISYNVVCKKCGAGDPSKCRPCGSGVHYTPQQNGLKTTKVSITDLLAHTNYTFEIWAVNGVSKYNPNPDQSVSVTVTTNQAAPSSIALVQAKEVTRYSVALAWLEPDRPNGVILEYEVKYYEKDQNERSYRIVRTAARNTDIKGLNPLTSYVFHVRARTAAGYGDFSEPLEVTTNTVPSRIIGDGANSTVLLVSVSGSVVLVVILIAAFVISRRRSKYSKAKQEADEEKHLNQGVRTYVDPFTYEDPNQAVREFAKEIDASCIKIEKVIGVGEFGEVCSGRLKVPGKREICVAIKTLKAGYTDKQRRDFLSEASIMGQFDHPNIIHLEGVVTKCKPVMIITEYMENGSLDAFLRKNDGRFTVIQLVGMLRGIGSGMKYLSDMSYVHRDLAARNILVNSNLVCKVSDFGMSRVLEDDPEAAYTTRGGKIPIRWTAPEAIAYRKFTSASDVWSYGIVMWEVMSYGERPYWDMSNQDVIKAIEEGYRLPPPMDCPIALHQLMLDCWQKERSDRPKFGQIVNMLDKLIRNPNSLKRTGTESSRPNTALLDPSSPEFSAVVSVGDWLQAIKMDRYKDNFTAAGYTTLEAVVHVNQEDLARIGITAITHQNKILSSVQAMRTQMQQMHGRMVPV

[3] = biological target: Ephrin type-A receptor 4 (Homo sapiens) (UniProt P54764); settings: at 10 µM
[4] = biological target: Ephrin type-A receptor 5 (Homo sapiens) (UniProt P54756); settings: at 10 µM
Ephrin type-A receptor 5 (Homo sapiens), sequence (P54756 whole entry): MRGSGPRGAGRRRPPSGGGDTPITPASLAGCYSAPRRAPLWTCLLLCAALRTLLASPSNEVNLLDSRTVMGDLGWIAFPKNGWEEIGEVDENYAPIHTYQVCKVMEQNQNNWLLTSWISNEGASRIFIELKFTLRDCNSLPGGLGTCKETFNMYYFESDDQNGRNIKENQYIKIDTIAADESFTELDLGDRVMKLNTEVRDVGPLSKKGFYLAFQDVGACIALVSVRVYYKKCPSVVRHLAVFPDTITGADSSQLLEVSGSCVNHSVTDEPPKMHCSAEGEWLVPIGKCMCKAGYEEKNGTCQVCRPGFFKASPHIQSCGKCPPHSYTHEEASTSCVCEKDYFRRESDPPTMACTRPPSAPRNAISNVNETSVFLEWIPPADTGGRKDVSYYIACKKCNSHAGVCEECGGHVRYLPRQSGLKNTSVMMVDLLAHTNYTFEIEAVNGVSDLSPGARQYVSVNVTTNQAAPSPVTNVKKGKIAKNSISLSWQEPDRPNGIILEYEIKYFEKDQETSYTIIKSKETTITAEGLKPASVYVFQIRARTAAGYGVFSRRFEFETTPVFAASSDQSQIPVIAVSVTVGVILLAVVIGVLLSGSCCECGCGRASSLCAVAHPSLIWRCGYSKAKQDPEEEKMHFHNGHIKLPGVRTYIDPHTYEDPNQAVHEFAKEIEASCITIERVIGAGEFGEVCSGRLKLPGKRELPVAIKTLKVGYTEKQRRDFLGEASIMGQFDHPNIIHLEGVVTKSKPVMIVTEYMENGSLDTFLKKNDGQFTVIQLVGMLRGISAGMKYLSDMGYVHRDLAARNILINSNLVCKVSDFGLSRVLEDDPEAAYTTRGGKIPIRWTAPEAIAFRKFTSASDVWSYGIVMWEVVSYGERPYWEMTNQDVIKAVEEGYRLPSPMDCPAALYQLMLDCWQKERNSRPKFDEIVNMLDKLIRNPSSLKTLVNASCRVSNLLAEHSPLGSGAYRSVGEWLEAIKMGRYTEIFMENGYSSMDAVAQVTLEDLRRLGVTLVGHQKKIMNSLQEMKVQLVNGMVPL

[5] = biological target: Ephrin type-A receptor 7 (Homo sapiens) (UniProt Q15375); settings: at 10 µM
Ephrin type-A receptor 7 (Homo sapiens), sequence (Q15375 28-998 limits assumed): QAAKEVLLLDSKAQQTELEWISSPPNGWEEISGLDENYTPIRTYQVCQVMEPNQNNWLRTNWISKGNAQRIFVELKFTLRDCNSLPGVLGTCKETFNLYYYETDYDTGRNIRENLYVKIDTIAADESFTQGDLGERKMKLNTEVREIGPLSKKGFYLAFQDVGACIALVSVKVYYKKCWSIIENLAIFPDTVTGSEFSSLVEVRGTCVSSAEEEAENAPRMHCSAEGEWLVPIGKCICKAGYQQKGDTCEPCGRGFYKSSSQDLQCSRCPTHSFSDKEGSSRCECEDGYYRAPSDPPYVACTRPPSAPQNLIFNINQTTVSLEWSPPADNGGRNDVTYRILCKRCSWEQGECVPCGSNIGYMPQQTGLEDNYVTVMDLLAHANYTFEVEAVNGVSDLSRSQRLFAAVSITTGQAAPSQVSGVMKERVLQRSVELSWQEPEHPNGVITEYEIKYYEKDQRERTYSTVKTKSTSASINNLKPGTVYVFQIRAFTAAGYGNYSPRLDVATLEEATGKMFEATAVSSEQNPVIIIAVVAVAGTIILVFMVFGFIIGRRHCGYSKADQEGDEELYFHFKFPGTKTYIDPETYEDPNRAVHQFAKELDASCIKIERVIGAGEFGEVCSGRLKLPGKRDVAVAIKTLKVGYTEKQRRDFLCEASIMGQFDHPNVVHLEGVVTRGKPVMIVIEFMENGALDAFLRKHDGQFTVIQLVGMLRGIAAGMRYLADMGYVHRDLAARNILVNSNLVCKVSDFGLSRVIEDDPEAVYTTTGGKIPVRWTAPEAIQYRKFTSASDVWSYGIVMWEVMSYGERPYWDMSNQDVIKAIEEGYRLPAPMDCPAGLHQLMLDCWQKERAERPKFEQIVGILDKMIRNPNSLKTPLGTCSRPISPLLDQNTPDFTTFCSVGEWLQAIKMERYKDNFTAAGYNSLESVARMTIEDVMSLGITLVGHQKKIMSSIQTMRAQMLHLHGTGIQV

[6] = biological target: T2, Ephrin type-B receptor 3 (Homo sapiens) (UniProt P54753); settings: at 10 µM
T2 sequence (whole entry): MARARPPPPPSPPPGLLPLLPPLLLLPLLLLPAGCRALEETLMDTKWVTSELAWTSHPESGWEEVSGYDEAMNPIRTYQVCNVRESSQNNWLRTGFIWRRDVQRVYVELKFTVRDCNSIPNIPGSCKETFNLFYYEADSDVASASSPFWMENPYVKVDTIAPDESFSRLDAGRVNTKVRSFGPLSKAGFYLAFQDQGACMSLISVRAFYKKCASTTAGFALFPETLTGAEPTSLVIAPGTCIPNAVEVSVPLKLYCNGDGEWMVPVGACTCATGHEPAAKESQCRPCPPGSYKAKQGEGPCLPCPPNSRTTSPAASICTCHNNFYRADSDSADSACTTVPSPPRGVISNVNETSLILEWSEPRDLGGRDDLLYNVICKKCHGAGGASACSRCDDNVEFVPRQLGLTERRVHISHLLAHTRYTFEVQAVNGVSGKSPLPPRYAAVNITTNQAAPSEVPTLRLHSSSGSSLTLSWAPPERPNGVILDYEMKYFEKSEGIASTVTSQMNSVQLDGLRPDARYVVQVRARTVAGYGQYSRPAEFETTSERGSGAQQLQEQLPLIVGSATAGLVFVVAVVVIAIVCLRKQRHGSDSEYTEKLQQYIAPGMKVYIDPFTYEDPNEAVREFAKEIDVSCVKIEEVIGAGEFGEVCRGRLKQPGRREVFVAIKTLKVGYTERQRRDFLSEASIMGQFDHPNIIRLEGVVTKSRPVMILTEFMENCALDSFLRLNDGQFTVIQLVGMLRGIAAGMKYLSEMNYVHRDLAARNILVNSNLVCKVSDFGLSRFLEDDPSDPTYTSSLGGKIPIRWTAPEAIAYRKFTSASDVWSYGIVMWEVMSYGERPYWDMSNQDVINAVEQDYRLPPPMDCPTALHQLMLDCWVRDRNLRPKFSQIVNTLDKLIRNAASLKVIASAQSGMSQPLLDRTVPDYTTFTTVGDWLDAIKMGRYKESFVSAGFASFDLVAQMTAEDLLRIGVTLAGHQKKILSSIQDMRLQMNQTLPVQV

[7] = biological target: T3, Ephrin type-B receptor 4 (Homo sapiens) (UniProt P54760); settings: at 1 µM
T3 sequence (whole entry): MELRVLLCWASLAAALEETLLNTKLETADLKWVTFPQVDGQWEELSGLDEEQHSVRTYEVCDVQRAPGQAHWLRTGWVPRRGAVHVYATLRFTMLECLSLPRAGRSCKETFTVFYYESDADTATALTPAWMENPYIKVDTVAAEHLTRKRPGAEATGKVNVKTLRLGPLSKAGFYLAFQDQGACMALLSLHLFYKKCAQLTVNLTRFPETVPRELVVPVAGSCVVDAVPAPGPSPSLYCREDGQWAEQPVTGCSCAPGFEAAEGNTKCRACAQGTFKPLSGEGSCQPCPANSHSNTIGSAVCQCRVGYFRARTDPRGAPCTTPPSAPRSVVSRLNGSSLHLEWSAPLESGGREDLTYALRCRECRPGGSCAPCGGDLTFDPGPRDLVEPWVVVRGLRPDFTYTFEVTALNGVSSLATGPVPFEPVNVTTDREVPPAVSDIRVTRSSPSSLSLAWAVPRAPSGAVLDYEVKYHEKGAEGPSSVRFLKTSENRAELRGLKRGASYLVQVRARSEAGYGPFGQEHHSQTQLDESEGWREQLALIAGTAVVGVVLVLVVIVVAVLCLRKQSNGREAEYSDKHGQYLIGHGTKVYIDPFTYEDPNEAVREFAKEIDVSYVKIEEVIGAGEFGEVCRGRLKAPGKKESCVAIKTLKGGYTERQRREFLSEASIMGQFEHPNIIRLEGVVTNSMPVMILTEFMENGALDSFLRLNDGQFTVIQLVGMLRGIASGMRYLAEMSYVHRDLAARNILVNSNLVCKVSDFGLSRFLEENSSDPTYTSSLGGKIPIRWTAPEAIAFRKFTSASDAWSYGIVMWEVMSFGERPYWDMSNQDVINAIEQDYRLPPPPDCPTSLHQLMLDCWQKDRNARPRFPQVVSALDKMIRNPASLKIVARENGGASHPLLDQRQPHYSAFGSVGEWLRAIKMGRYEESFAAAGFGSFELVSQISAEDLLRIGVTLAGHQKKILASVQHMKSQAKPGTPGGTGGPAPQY

[8] = biological target: T3, Ephrin type-B receptor 4 (Homo sapiens); settings: at 10 µM
[9] = biological target: Receptor tyrosine-protein kinase erbB-4 (Homo sapiens) (UniProt Q15303); settings: at 10 µM
Receptor tyrosine-protein kinase erbB-4 (Homo sapiens), sequence (Q15303 whole entry): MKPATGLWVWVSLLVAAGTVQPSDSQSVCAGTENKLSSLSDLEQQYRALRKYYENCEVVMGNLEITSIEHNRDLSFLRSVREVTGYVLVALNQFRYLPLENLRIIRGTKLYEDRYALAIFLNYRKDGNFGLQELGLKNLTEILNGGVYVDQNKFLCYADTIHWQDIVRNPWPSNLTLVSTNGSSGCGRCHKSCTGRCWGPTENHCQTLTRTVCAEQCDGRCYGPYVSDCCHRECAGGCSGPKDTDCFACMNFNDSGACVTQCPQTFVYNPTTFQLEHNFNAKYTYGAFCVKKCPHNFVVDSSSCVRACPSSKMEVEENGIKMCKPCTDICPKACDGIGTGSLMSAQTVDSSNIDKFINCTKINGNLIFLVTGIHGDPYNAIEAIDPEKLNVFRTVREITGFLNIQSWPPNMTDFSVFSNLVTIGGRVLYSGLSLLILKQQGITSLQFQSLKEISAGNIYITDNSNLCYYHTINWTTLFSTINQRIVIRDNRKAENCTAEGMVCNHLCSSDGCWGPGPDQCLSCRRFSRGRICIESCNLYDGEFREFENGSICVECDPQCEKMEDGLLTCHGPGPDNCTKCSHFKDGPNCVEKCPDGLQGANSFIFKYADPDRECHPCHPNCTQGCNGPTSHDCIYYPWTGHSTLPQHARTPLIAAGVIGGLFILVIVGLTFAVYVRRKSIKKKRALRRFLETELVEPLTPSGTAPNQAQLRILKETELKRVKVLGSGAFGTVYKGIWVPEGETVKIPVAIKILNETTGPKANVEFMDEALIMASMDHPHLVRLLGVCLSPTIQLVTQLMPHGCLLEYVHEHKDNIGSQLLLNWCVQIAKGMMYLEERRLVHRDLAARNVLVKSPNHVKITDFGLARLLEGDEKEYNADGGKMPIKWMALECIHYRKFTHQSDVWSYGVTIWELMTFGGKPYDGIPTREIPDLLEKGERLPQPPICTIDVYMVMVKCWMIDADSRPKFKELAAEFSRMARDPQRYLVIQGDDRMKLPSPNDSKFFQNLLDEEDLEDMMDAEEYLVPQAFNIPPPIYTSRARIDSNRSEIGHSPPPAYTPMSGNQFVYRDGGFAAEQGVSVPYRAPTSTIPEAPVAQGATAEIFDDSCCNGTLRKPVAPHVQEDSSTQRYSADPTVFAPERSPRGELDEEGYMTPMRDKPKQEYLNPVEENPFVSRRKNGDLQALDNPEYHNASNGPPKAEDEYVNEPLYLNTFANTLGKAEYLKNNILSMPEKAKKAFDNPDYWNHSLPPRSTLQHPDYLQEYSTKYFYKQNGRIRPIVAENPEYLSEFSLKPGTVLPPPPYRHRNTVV

Q: How did the residual activity [1] turn out when CSc1nc(-c2ccc(F)cc2)c(-c2ccnc(NC(C)c3ccccc3)c2)[nH]1 (centres undefined) was run?
A: The residual activity was 97%.

Q: What about the residual activity [2] of the same compound?
A: Its residual activity is 102%.

Q: What about the residual activity [3] of the same compound?
A: Its residual activity is 91%.

Q: What about the residual activity [4] of the same compound?
A: Its residual activity is 97%.

Q: What about the residual activity [5] of the same compound?
A: Its residual activity is 95%.

Q: And the residual activity [6]?
A: The residual activity was 80%.

Q: And the residual activity [7]?
A: The residual activity was 99%.

Q: What about the residual activity [8] of the same compound?
A: Its residual activity is 88%.

Q: What about the residual activity [9] of the same compound?
A: Its residual activity is 85%.
